In PubChem BioAssay (NCATS) one finds Potency, activity (max response) and viability, % of control data, which are given here for 30 compounds.

A short description of assay [1]: Viability qHTS for spleen associated tyrosine kinase inhibitor (SYKi) naive MV4-11 cells (AID 1963823). Also: nearly all actives have a fitted effect of over 40% in size. Also: potency is read from the fitted curve at half-maximal effect. The essentials:
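SYKi-naive MV4-11 AML cells, 500 per well, were exposed to library compounds for 72 hr at 37 C, 5% CO2. Viability was then read by CellTiter-Glo luminescence after 10 min at room temperature.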
(In general: Quantitative high-throughput screening tests each substance at several concentrations.)

The nature of assay [2]: Viability qHTS for spleen associated tyrosine kinase inhibitor (SYKi) drug resistant MV4-11 cells (AID 1963824). Also: nearly all actives have a fitted effect of over 35% in size. Also: potency is read from the fitted curve at half-maximal effect. The essentials:
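CellTiter-Glo luminescence, read 10 min after reagent addition, reports viability after a 72 hr compound exposure. Cells are an MV4-11 line made resistant to SYK inhibition, seeded at 500 per well onto compound-containing plates.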

Assay [3] in a line: Quantitative highthroughput screen to assess conditional lethalithy of NOMO1 cells grown in RPMI1640 with dialyzed fetal bovine serum (RPMI+ds) (AID 1963877).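 Also: series mostly up to about 46 µM; 100% = DMSO control wells and 0% = empty wells; nearly all actives have a fitted effect of over 30% in size.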 In outline: (§1)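 Each medium arm—HPLM with 10% dialyzed FBS, or RPMI1640 with 5 mM glucose and 10% untreated or dialyzed FBS—was screened against an 11-point, 3-fold compound titration for 48 h at 37 °C, with CellTiter-Glo luminescence as endpoint.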

A short description of assay [4]: Cellular viability qHTS for adrenocortical cancer (ACC) cell line SW-13 (AID 1963989). Also: nearly all actives have a fitted effect of over 65% in size. Also: potency is read from the fitted curve at half-maximal effect.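 As to activity (max response): cells grown in serum-free medium with ITS supplement; % is scaled to controls: 0 for no effect and ±100 for the full control effect.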 The settings on record: SW-13 ACC cells viability, CellTiter-Glo, 48 h; activity (max response): stronger effect = lower value. The essentials:
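Luminescent ATP read-out (CellTiter-Glo, 20 min at room temperature) measured metabolically competent SW-13 cells after 48 h compound treatment. Final concentrations spanned up to 46 uM; bortezomib served as positive control.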

Assay [5] can be described thus: Cellular viability qHTS for adrenocortical cancer (ACC) cell line NCI-H295R (AID 1963990). Also: nearly all actives have a fitted effect of over 60% in size. Also: potency is read from the fitted curve at half-maximal effect. The essentials:
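IC50 and maximal efficacy derive from four-parameter logistic modelling of titration curves, with reads scaled between DMSO-only wells (0%) and doxorubicin hydrochloride (100% inhibition). Compounds spanned up to 46 uM over 48 h.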

Assay [6] can be described thus: Quantitative highthroughput screen to assess conditional lethalithy of NOMO1 cells grown in RPMI1640 with untreated serum (RPMI+s) (AID 1963876).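 Also: 100% = DMSO wells and 0% = empty wells without cells; nearly all actives have a fitted effect of over 35% in size.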 The essentials:
as §1

Assay [7] can be described thus: Quantitative highthroughput screen to assess conditional lethalithy of P12 Ichikawa cells grown in RPMI1640 with untreated serum (RPMI+s) (AID 1963881).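 Also: series mostly up to about 46 µM; 100% = DMSO wells and 0% = empty wells without cells; nearly all actives have a fitted effect of over 35% in size.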 The settings on record: Potency: viability. The essentials:
as §1

Assay [8] is described as follows: Quantitative highthroughput screen to assess conditional lethalithy of SEM cells grown in RPMI1640 with dialyzed fetal bovine serum (RPMI+ds) (AID 1963884). Also: nearly all actives have a fitted effect of over 35% in size. Also: potency is read from the fitted curve at half-maximal effect.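 As to viability: series mostly up to about 46 µM; 100% = DMSO control wells and 0% = empty wells without cells.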 In outline:
as §1

Assay [9] is described as follows: Quantitative highthroughput screen to assess conditional lethalithy of NOMO1 cells grown in Human Plasma-Like Medium with dialyzed fetal bovine serum (HPLM+ds) (AID 1963878). In outline: as §1
The nature of assay [10]: Quantitative highthroughput screen to assess conditional lethalithy of P12 Ichikawa cells grown in Human Plasma-Like Medium with dialyzed fetal bovine serum (HPLM+ds) (AID 1963879). To be noted: Potency: viability. In outline: as §1
Assay [11] can be described thus: Quantitative highthroughput screen to assess conditional lethalithy of SEM cells grown in Human Plasma-Like Medium with dialyzed fetal bovine serum (HPLM+ds) (AID 1963882). In outline: as §1
The nature of assay [12]: Quantitative highthroughput screen to assess conditional lethalithy of SEM cells grown in RPMI1640 with unreated serum (RPMI+s) (AID 1963883). The essentials:
as §1

Assay [13] is described as follows: Quantitative highthroughput screen to assess conditional lethalithy of P12 Ichikawa cells grown in RPMI1640 with dialyzed fetal bovine serum (RPMI+ds) (AID 1963880). The settings on record: Potency: P12-Ichikawa viability. The essentials:
as §1

SMILES strings stand for the structures. Several values for one entry are separate records, joined by “and”; a condition that tells them apart may be missing. Identical values can stand only once. Results filed as inconclusive are left out. Where a structure was tested more than once in an assay, its records may differ in their call. Activity calls are given as the source filed them. Calls follow the shape of the dose curve; as a rule, active = well fitted curve in the direction sought with a large enough effect; inconclusive = small, poorly fitted or top-dose-only effect, or another doubt; inactive = no such curve, though single readings can be large; an effect the other way counts as inactive or inconclusive.

In the case of `CCNC(=O)CC1N=C(c2ccc(Cl)cc2)c2cc(OC)ccc2-n2c(C)nnc21` (stereo not given), the Potency in [1] is 14.8 µM (active) and inactive and 517 nM (active); in [2], 8.33 µM (active) and inactive and 517 nM (active). The Potency entry in [3] and in assay [5] was “inactive” throughout. In assay [4], the activity (max response) was -19.5% (inactive).

On to `NCC1(CC(=O)O)CCCCC1`, for which the Potency entry in assay [1], in assay [2], in assay [6], in assay [7], in assay [8] and in assay [5] was “inactive” in each case.

As for `CCOC(=O)CC(SP(=S)(OC)OC)C(=O)OCC` (stereo not given), the Potency entry in assay [1] and in [2] was “inactive” throughout. Also, the activity (max response) in assay [4] is 13.7% (inactive) and 6.35% (inactive).

`CCOP(=O)(OCC)C(C)NC(=O)N(CCCl)N=O` (stereo not given): the Potency entry in assay [1], in assay [9], in assay [10] and in [5] was “inactive” in each case. Also, in assay [2], the Potency was 16.6 µM (active). In assay [4], the activity (max response) is 3.2% (inactive).

For the compound `C=C(C)[C@H]1Cc2c(ccc3c2O[C@@H]2COc4cc(OC)c(OC)cc4[C@@H]2C3=O)O1`, the Potency in assay [1] is 37.6 nM (active); in assay [2], 0.0376 µM (active); in [11] it was 5.26 µM (active); in assay [12], 4.18 µM (active); in assay [8], 3.72 µM (active); in assay [4], 0.0116 µM (active). Besides, in assay [5], the Potency is 0.103 µM (active).

`Clc1cccc(SC2CCNCC2)n1`: the Potency entry in assay [1] and in assay [2] was “inactive” in each case. Besides, in assay [4], the activity (max response) was 3.75% (inactive).

`Cc1ncsc1CCCl`: the Potency entry in [1] and in assay [2] was “inactive” in each case. Further, in [4], the activity (max response) is 10.3% (inactive).

On to `CC1(N2CCC(n3c([C@@H]4CCCNC4)nc4ccccc43)CC2)CCCCCCC1`, for which the Potency in assay [1] was 6510 nM (active); in assay [2], 9.2 µM (active) and 7.42 µM (active); in assay [13], 13.2 µM (active); in [4] it was 28.2 µM (active); in [5], 17.8 µM (active). Moreover, the Potency entry in [8] is “inactive”.

With `CC[N+]1(CCOC(=O)C(O)(c2ccccc2)c2ccccc2)CCCCC1`, the Potency entry in assay [1], in assay [2] and in assay [5] was “inactive” each time. Also, the activity (max response) in [4] was 4.14% (inactive).

`COC(C)(C)CCCC(C)C/C=C/C(C)=C/C(=O)OC(C)C` (stereo not given): the Potency entry in assay [1], in assay [2] and in assay [5] was “inactive” in each case. In addition, in [4], the activity (max response) was 12.4% (inactive).

`Cc1ncc(CNC(=O)N(CCCl)N=O)c(N)n1`: the Potency entry in assay [1], in assay [2] and in [5] was “inactive” in each case. Also, the activity (max response) in assay [4] was 2.91% (inactive).

Take `COc1ccc(OC)c(CC(C)N)c1` (stereo not given): the Potency entry in assay [1], in [2] and in [5] was “inactive” in each case. For the same compound, the activity (max response) in [4] is -20.2% (inactive).

Take `C[C@]12CC[C@H]3[C@@H](CC[C@@]45O[C@@H]4C(O)=C(C#N)C[C@]35C)[C@@H]1CC[C@@H]2O`: the results for the Potency in assay [1], in [2] and in [5] were 10500 nM (active), 6.61 µM (active) and 28.2 µM (active), respectively. Also, the activity (max response) in [4] is -12.1% (inactive).

On to `Nc1ccccc1`, for which the Potency result in assay [1], in [2] and in assay [5] was “inactive” throughout. In addition, in [4], the activity (max response) was 7.78% (inactive).

As to `CN(C)NC(=O)CCC(=O)O`, the Potency entry in assay [1], in [2] and in assay [5] was “inactive” each time. Further, the activity (max response) in [4] was -24.4% (inactive).

Turning to `CC(Cc1ccc(O)cc1)NCC(O)c1cc(O)cc(O)c1` (stereo not given), the Potency entry in [1], in assay [2] and in assay [5] was “inactive” each time. Further, the activity (max response) in assay [4] was 10.9% (inactive).

Take `C=CCN1C[C@H](C)N([C@H](c2ccc(C(=O)N(CC)CC)cc2)c2cccc(OC)c2)C[C@H]1C`: the Potency result in [1] and in assay [5] was “inactive” in each case. For the same compound, in assay [2], the viability, % of control is 93.3% [at 9.25 µM] (inactive). Also, in [4], the activity (max response) was -5.15% (inactive).

For the compound `CCC1(c2ccccc2)CCC(=O)NC1=O` (stereo not given), the Potency in assay [1] was 21100 nM (active); in assay [2], 13.3 µM (active). In [4], the activity (max response) was 7.87% (inactive). Also, in assay [5], the Potency result was “inactive”.

`C[C@@H]1CN(Cc2ccc(F)cc2)CCN1C(=O)COc1ccc(Cl)cc1NC(N)=O`: the Potency in assay [1] was 934 nM (active); in assay [2] it was 0.82 µM (active); in assay [4], 5.01 µM (active); in [5], 20 µM (active).

Consider `CCOP(=S)(OCC)Oc1cc(C)nc(C(C)C)n1`, for which the Potency entry in assay [1], in assay [2] and in assay [5] was “inactive” each time. Also, in assay [4], the activity (max response) was 8.98% (inactive).

As to `NC(=O)OCCCc1ccccc1`, the Potency entry in [1], in assay [2] and in [5] was “inactive” throughout. In assay [4], the activity (max response) was 11.5% (inactive).

Take `CC(C(=O)c1ccccc1)N(C)C` (stereo not given): the Potency entry in [1], in assay [2] and in assay [5] was “inactive” in each case. Besides, in assay [4], the activity (max response) is 8.81% (inactive).

As for `Cn1c(COP(=O)(NCCBr)NCCBr)cnc1[N+](=O)[O-]`, the Potency in assay [1] was 10500 nM (active); in [2] it was 5.9 µM (active). Moreover, in assay [4], the activity (max response) was -13.5% (inactive). Further, the Potency entry in assay [5] is “inactive”.

With `C[C@]12CC[C@@H]3c4ccc(OC(=O)N(CCCl)CCCl)cc4CC[C@H]3[C@@H]1CC[C@@H]2O`, the Potency result in [1], in assay [2] and in assay [5] was “inactive” throughout.

Turning to `NCCc1cc(O)c(O)cc1O`, the Potency result in [1], in assay [2] and in assay [5] was “inactive” throughout. Besides, in assay [4], the activity (max response) is 6.64% (inactive).

Consider `O=C(NCCCNc1nc(Nc2ccc(N3CCOCC3)cc2)ncc1C1CC1)C1CCC1`, for which the Potency was 118 nM (active) in assay [1] and 0.166 µM (active) in assay [2]. Further, the Potency entry in assay [5] was “inactive”.

For `CCCCC1C(=O)NC(=O)N(C2CCCCC2)C1=O` (stereo not given), the Potency entry in assay [1], in assay [2] and in [5] was “inactive” in each case. Besides, in [4], the activity (max response) is -4.2% (inactive).

As for `NCC(O)c1ccc(O)cc1` (stereo not given), the Potency entry in [1], in assay [2] and in assay [5] was “inactive” in each case. In [4], the activity (max response) is 9.24% (inactive).

In the case of `C[C@@]12OC(=O)[C@]1([C@@H](O)[C@@H]1C=CCCC1)NC(=O)[C@@H]2CCCl`, the Potency in [1] was 20.9 nM (active); in [2], 0.0235 µM (active); in [4], 0.501 µM (active); in assay [5] it was 0.398 µM (active).

Turning to `C=CCC1(C(C)CC)C(=O)NC(=O)NC1=O` (stereo not given), the Potency result in [1], in [2] and in assay [5] was “inactive” each time. Moreover, the activity (max response) in assay [4] was 0.393% (inactive).
